# Where “and” joins values, the source holds several entries; their conditions need not be identical. Equal values may be shown once. Out of some 310,000 compounds screened, about 11,000 (3.5%) were called active. Inconclusive results (about 4%) are left out. Only a selection was taken, and actives are over-represented in it overall. Values without a mark were called inactive. Calls come from the whole dose curve; as a rule, active = well fitted inhibition curve with a large enough effect; inconclusive = small, poorly fitted or top-dose-only effect, or another doubt; inactive = no such curve, though single readings can be large or run the other way.
# Molecular target: 4'-phosphopantetheinyl transferase ffp (Bacillus subtilis) (UniProt Q9F4F7)
# Assay: qHTS Assay for Inhibitors of Bacillus subtilis Sfp phosphopantetheinyl transferase (PPTase);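 note: the enzyme is Sfp with the accession as filed and its product quenches rhodamine fluorescence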;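 for largest response in the series, negative = inhibition: 0% = enzyme reaction without inhibitor and -100% = no enzyme wells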
# Details: Biochemical Sfp PPTase activity
# Procedure, shortened: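 After 15 min at room temperature with compound, 15 nM Sfp received 5 uM rhodamine-CoA plus 12.5 uM BHQ-2-ybbR (50 mM Hepes pH 7.6, 10 mM MgCl2). Rate came from the fluorescence difference over 30 min, ex 525/em 598 nm.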
# Potency is the fitted concentration of half-maximal effect.
Compound,"largest response in the series, negative = inhibition [%]",Potency
O=C(CN1CCN(S(=O)(=O)/C=C/c2ccccc2)CC1)NC(=O)NCc1ccco1,-18.1,
CN(C)c1cc(N)c2ccccc2n1 (tested in a mixture with another compound),,56.2 µM (active)
CC(C)C(=O)N1CC(=O)Nc2ccc(F)cc2C1c1ccc(F)cc1 (stereo unspecified),17.9,
Cc1cccc(CNc2ccnc(-c3cccnc3)n2)c1,,79.4 µM (active)
CCc1nc(SCC(=O)NNC(=O)c2ccc(C)cc2)c2ccccc2n1,10,
Cc1ccc(-c2nn(-c3ccccc3)cc2CN(Cc2ccccc2)C(=O)CCC(=O)O)o1,,8.91 µM (active)
CC(=O)N1CCN(c2ccccc2NC(=S)NC(=O)c2cc3ccccc3o2)CC1,7.22,
CCCCC/C=C\C[C@H](O)/C=C/C=C/C=C/[C@@H](O)CCCC(=O)O,6.53,
C=C1CCN(C(CC(C)C)C(=O)N2CCOCC2)S(=O)(=O)c2ccccc21 (stereo unspecified),-9.91,
Cc1ccc(OCC(=O)Nc2ccc(N3CCN(C(=O)c4ccco4)CC3)cc2)c(C)c1,-9.57,
CCOc1ccc(CCNC(=O)Nc2ccccc2)cc1OCC,11.9,
Cc1ccc(N(Cc2ccccc2O)C(=O)c2ccccc2F)cc1,8.31,
CC(O)c1ccc(OCCN(C)c2ccccn2)cc1 (stereo unspecified),-0.377,
COC(=O)[C@@]1(Cc2ccc(OC)cc2)[C@H]2c3cc(C(=O)N4CCCC4)n(Cc4ccc(OC(F)(F)F)cc4)c3C[C@H]2CN1C(=O)c1ccccc1,6.34,
O=C(Nc1cccc(C(F)(F)F)c1)c1cc(Br)cc(Br)c1O,-10.2,
CCOC(=O)c1c(NC(=O)CSc2nnc(C)c(=O)[nH]2)sc2c1CCC2,12,
Cc1ccc(S(=O)(=O)N2CCC3(CC2)OCCO3)c(C)c1,19.7,
COc1ccc(C2/C(=C(/O)c3ccc(OC(C)C)cc3)C(=O)C(=O)N2CCCN2CCOCC2)cc1 (stereo unspecified),-22.3,
O=C(CN1C(=O)S/C(=C\c2ccccc2F)C1=O)NCCCn1ccnc1,16.3,
CCc1nn(CCCC(=O)Nc2ccc(C)c(C)c2)c(=O)c2cc3occc3n12,5.57,
COc1ccc(N2CCN(Cc3ccc(Br)s3)CC2)cc1,,39.8 µM (active)

Compound,"largest response in the series, negative = inhibition [%]",Potency
CCN1CCc2c(C#N)c(NCc3ccccc3)nc(NCCO)c2C1,-12.9,
COCCNc1ncnc2ccc(-c3cccnc3)cc12,6.73,
CC(C)C[C@@H](CC(=O)N[C@@H](CCC(=O)O)CC(=O)O)NC(=O)[C@@H]1CCCC[C@H]1NC(=O)C[C@@H](NC(=O)C[C@H](Cc1c[nH]c2ccccc12)NC(=O)[C@@H]1CCCC[C@H]1N)C(C)C,-18.7,
O=C(NCc1ccc(F)cc1)C1CCN(C(=O)Nc2ccc(F)cc2)CC1,9.57,
COc1ccc(C(=O)CC(=O)C(=O)Nc2cc([N+](=O)[O-])ccc2OC)cc1,1.31,
Cc1c(CC(=O)N2CCN(C(=O)C3COc4ccccc4O3)CC2)c(=O)oc2c(O)c(O)ccc12 (stereo unspecified),-23.7,
O=C(Cn1c[n+](CC(=O)c2ccc([N+](=O)[O-])cc2)cn1)c1ccc([N+](=O)[O-])cc1,,56.2 µM (active) and 44.7 µM (active)
Cn1c2ccccc2c(=O)c2c(=O)n(Cc3ccco3)c(COc3ccccc3)nc21,,8.91 µM (active)
COC(=O)c1c(NC(=O)C(=O)N2CCCCC2)sc2c1CC(C)(C)OC2,-1.3,
CNC(=S)N/N=C/c1ccc(N2CCOCC2)s1,,8.91 µM (active)
Cc1ccc(OCC(=O)NC(C)c2ccccc2)cc1C (stereo unspecified),-3.78,
CCCOc1ccc(/C(O)=C2/C(=O)C(=O)N(CCN(C)C)C2c2ccc(OC)c(OC)c2)cc1 (stereo unspecified),,79.4 µM (active)
Cc1ccccc1C(=O)N1CCN(c2ccc(NC(=O)c3cccs3)cc2)CC1,13.1,
O=C(Oc1ccc(F)cc1)N1CCOCC1,11.2,
O=S(=O)(c1ccc(Cl)s1)N1CCC2(CC1)OCCO2,23.5,
COc1ccc(CCNC(=O)CCc2cn(C)c3ccccc23)c(OC)c1,10.4,
CCN(CC)CCCNC(=O)CCn1nc(-c2ccc(Cl)cc2)ccc1=O,13.6,
CC(C)OC(=O)c1c(NC(=O)c2ccco2)sc2c1CCCC2,10.9,
Cc1nc([N+](=O)[O-])nn1C12CC3CC(CC(Br)(C3)C1)C2,,15.8 µM (active)
Cc1ccc(/C=N/NC(=O)CSc2nc3ccccc3o2)cc1,-16.9,
Cc1ccc(OCCCn2c(=O)oc3ccccc32)cc1,-10.3,

Compound,"largest response in the series, negative = inhibition [%]",Potency
COc1cc(OC)c(NS(=O)(=O)c2cn(C)cn2)cc1Cl,14.3,
CCOC(=O)CSc1nnc(-c2ccco2)n1C,-9.26,
CCCc1cc(=S)n2c([nH]c3ccccc32)c1C#N,,56.2 µM (active)
COc1cccc(NC(=O)C2C(c3ccccc3)C2(Cl)Cl)c1 (stereo unspecified),11.1,
CCN(CC)c1ccc(C(=O)N/N=C(\C)c2cccc(OC)c2)cc1,-1.28,
COc1cccc2cc(-c3cc(=O)oc4cc(C)c(O)cc34)oc12,-19.1,
Cc1ccc(NC(=O)c2csc3c2CCCC3)cc1,-32.4,
Cc1ccc2sc(NNC(=O)c3ccc4c(c3)OCCO4)nc2c1C,,28.2 µM (active)
O=C(Oc1ccccc1Cl)c1ccc(N2CCOCC2)c([N+](=O)[O-])c1,-20.5,
CC(=O)NC(CC(=O)Nc1nc(-c2ccccc2)c(C(C)=O)s1)c1ccccc1 (stereo unspecified),2.16,
O=C(NCc1ccco1)c1ccc([N+](=O)[O-])cc1Cl,22.8,
CCC(C)(C)NC(=O)C1c2ccccc2Oc2ccccc21,14.9,
Nn1cnnc1N/N=C/c1cc([N+](=O)[O-])c(Cl)cc1Cl,,50.1 µM (active)
CC(=O)N1CCc2c(sc(NC(=O)CCS(=O)(=O)c3ccccc3)c2C#N)C1,-1.97,
CC(Sc1nnnn1C1CCCCC1)C(=O)O (stereo unspecified),0.844,
C[n+]1ccc(/C=C/c2c[nH]c3ccccc23)cc1,,56.2 µM (active)
Cc1ccccc1NC(=O)CCOc1ccccc1,2,
COC(=O)C1=C(C(=O)OC)C(c2cc([N+](=O)[O-])ccc2O)c2sc(=O)[nH]c2S1 (stereo unspecified),,44.7 µM (active)
CCOC(=O)C(=O)C1C(=O)Nc2ccccc21 (stereo unspecified),,25.1 µM (active)

# From PubChem BioAssay AID1490 (National Center for Advancing Translational Sciences (NCATS), 2009)
